Calb FLC: C. albicans growth modulation with fluconazole; 300,000 compounds, 0.57% hits; C. albicans CaCi-2 (fluconazole-resistant clinical isolate) + fluconazole, Alamar Blue growth, 48 h; growth inhibition, % (concentration not given with the values); AID 1979;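 active means growth inhibition above about 58% in most replicates, limit read from the data, passing the limit was not always enough; inconclusive means exactly half the replicates above a set limit; inactive means most replicates below a set limit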;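 further: all wells also contain fluconazole at 8 µg/ml as a sub-toxic cotreatment; 0% = median of DMSO wells and 100% = median of geldanamycin control wells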
CSC inhib: blocks cancer stem cells; cancer stem cell-like cells viability, luminescence; inhibition, % at 7.5 µM; 300,000 compounds, 1.1% hits; AID 2717; in the data active means inhibition above about 75%; inconclusive means no clear call, values can overlap the other calls; tested in HMLE shEcad cells
Beta cell apopt: blocks beta cell apoptosis; 300,000 compounds, 0.8% hits; protection from apoptosis, % (test concentration not listed); INS-1E cytokine-induced death, ATP luminescence, 48 h; percent of positive-control rescue, neutral wells zero;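 active means Every replicate reaches about 75%, or at least half do and their mean reaches it too, limit read from the data; inconclusive means At least half of replicates reach the limit but their mean does not; inactive means Under half of replicates reach the limit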;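 further: 0% = cytokine-treated negative control wells and 100% = positive control rescue; higher means more ATP so stronger rescue from cytokine killing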
MPTP block: permeability transition pore inhibition; isolated mouse mitochondria, Ca2+ swelling absorbance, 30 min; inhibition, % at 10 µM; 360,000 compounds, 1.4% hits;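 active means inhibition of 50% or more, scaled per plate between neutral and stimulator controls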;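 further: 0% = DMSO wells given calcium and 100% = 1 mM EGTA wells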
Mdm2-MdmX inh: inhibitors of human Mdm2/MdmX interaction. 330,000 compounds, 3% hits. inhibition, % at 8 µM. O15151+Q00987. SaOS-2 split-luciferase Mdm2/MdmX complementation, luminescence;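 active means inhibition of at least 50% at 8 µM in the primary screen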
Target sequence (O15151 whole entry, looked up): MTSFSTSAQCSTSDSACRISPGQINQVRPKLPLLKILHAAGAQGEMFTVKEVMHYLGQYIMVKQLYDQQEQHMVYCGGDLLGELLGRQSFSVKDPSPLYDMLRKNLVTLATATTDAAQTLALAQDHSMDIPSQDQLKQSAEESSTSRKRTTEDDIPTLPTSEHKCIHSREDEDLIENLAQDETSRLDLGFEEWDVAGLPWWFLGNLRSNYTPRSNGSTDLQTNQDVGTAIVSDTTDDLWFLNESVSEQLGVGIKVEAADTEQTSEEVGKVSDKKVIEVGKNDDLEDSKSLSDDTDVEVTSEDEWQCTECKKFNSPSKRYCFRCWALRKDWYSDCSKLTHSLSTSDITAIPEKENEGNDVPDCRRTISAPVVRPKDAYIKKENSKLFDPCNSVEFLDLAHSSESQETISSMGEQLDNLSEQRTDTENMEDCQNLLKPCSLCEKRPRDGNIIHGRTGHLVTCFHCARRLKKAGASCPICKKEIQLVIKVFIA
Target sequence (Q00987 whole entry, looked up): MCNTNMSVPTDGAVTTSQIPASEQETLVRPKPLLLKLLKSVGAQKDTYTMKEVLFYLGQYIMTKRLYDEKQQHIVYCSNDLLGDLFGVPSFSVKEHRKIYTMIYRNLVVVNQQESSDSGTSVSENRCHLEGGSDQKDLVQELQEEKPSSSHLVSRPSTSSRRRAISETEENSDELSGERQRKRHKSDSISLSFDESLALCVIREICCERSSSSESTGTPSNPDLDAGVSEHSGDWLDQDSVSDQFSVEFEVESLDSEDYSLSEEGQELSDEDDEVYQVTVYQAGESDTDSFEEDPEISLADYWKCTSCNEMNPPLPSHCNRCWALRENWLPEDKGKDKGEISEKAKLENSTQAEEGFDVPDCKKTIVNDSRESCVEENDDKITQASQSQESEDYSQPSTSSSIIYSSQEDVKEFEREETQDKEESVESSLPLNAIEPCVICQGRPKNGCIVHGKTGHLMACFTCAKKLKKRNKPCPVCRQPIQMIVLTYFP
Mdm2 MdmX conf: human Mdm2/MdmX binding inhibition, confirmed; inhibition, % at 8 µM; 10,000 compounds, 55% hits; shares compounds with Mdm2-MdmX inh; luminescent assay; in the data active means inhibition above about 40%
FLuc counter: full-length luciferase inhibition in Mdm2/MdmX counter-screen; shares compounds with Mdm2-MdmX inh; SaOS-2 full-length luciferase counterscreen, luminescence; inhibition, % at 8 µM; 6,200 compounds, 77% hits;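 active means mean inhibition at 8 µM reaching about 37%, which flags the compound as non-specific, limit read from the data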;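 further: p53-null SaOS-2 cells with luciferase driven by a doxycycline-inducible promoter; compound on cells about two nights before reading with doxycycline added after day one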
The depositor's hits bear a star; ? = inconclusive; . = no result shown. Shown are actives, neighbours in structure and some others; about 4.8% of the full set was active somewhere.

SMILES	Calb FLC	CSC inhib	Beta cell apopt	MPTP block	Mdm2-MdmX inh	Mdm2 MdmX conf	FLuc counter
CCCCCCCCn1c(=O)c(C(=O)OC)c(N)c2ccccc21	-5	10	117*	10	75*	6	.
CCOC(=O)[C@]12CCCC=C1N(Cc1ccc3c(c1)OCO3)C(=O)[C@H](CC(=O)N1CCC(c3ccccc3)CC1)C2	.	.	.	-1	.	.	.
NC(=S)NNC(=O)Nc1cccc(Cl)c1	5	11	-1	0	-14	.	.
O=C(CNC(=O)c1cccc(Cl)c1)NCC(c1cccs1)N1CCOCC1 (configuration not stated)	.	-15	0	0	-8	.	.
COc1ccc(/C=C/C(=O)c2cc(F)ccc2OC(=O)c2ccccc2)cc1OC	8	47	3	0	68*	58*	98*
O=C(C[C@H]1C[C@H](C(=O)N2CCOCC2)[C@@]2(CCC3CCCC3)c3[nH]c4cc(-c5ccco5)ccc4c3CCN2C1=O)NCCC1=CCCCC1	.	.	.	-2	42	.	.
COc1cc2ncc(S(=O)(=O)c3ccccc3)c(N3CCCC(C)C3)c2cc1OC (configuration not stated)	-4	9	11	0	51*	18	.
COCCN1C(=O)CSCC1(C)C(=O)NC(C)C (configuration not stated)	.	.	.	3	.	.	.
CCc1ccc2[nH]c3nc(N/N=C/c4ccc(O)cc4O)nnc3c2c1	?	67	108*	9	58*	94*	29
Cc1cc(C(=O)COc2cccnc2[N+](=O)[O-])c(C)n1Cc1cccs1	-4	16	3	-3	-9	.	.
COc1ccc2c(c1)OC[C@H]1[C@H]2N2C(=O)c3cc(OC)c(OC)cc3NC(=O)[C@@]2(C)[C@H]1c1ccccc1	.	4	12	1	58*	35	.
Cc1ccc(Cl)cc1N1CCN(C(=O)c2cc3c(=O)n(C)c4ccccc4c3n2C)CC1	-8	18	-2	-1	98*	86*	67*
O=C(Nc1ccc(F)cc1)C(c1cccc(F)c1)N1CCN(c2ccncc2)CC1 (configuration not stated)	.	.	.	20	.	.	.
CC12CC(c3ccccc3O1)N(C(=O)c1ccco1)C(=S)N2c1ccccc1 (configuration not stated)	6	0	-1	1	63*	9	.
Cc1nnc(N2CCCC(C(=O)NCc3ccccc3F)C2)c2nn(-c3ccccc3)c(C)c12 (configuration not stated)	-5	-31	2	-1	68*	30	.
Cc1noc(-c2ccc(Cl)cc2)c1C(=O)O/N=C(\N)c1ccc(C(C)(C)C)cc1	1	171*	39	5	100*	98*	60*
C/C(C/C(C)=C1/SC(=S)NC1=O)=C1\SC(=S)NC1=O	.	.	.	-1	.	.	.
CCN(CC)CCCN(C(=O)c1ccccc1F)c1nc(-c2ccc(OC)cc2)cs1	-37	4	-5	0	50*	42*	69*
Cc1c(N=NC2=C(O)CC(C)(C)CC2=O)cc2c(c1[N+](=O)[O-])C(C)(C)CC2(C)C	-5	11	1	-1	70*	21	.
O=C(Nc1nc(-c2ccc(F)c(F)c2)cs1)Nc1ccc(F)cc1F	-12	9	61	6	83*	62*	15
O=C(C[C@H]1C=C[C@@H](NS(=O)(=O)c2ccccc2)[C@@H](CO)O1)NCc1ccc(Cl)c(Cl)c1	.	.	.	3	.	.	.
COc1ccc(NC(=O)C2Cc3c(-c4ccc(NC(C)=O)cc4)ccnc3O2)cn1 (configuration not stated)	.	.	.	-2	.	.	.
CC(=O)Nc1ccc(Sc2ccc([N+](=O)[O-])o2)cc1	.	.	.	-2	.	.	.
O=C(Cc1ccc(Cl)cc1)Nc1cccc(S(=O)(=O)N2CCCCC2)c1	.	-10	-7	4	19	.	.
CC1CCC(NC(=O)COC(=O)c2cccnc2Cl)CC1 (configuration not stated)	.	.	.	1	-13	.	.
SMILES	Calb FLC	CSC inhib	Beta cell apopt	MPTP block	Mdm2-MdmX inh	Mdm2 MdmX conf	FLuc counter
O=C(Nc1nnc(-c2cccs2)o1)c1cccc(Oc2ccccc2)c1	.	63	0	-17	55*	31	.
Cc1cc(C(=O)N/N=C/c2ccc3c(c2)OCO3)c(C)n1-c1ccc(F)cc1	9	74	-4	0	18	.	.
Cc1nc2c(OCc3ccc(C#N)cc3)cccn2c1N(C)Cc1cccs1	.	.	.	1	.	.	.
CCN(CC)c1ccc(/C=N/N=C(N)N)c(O)c1	0	66	10	2	62*	52*	83*
CCS(=O)(=O)N1CCN(Cc2c[nH]c3ccccc23)CC1	-7	-3	-6	0	13	.	.
COc1ccc(NC(=O)c2ccco2)cc1NC(=O)COc1ccccc1[N+](=O)[O-]	11	-5	11	0	78*	25	.
CC1(C)CC(=O)C(C=NCC2CCN(C(=S)Nc3cccc(Cl)c3)CC2)=C(O)C1	-3	5	0	0	18	.	.
CC12CCC(=O)C=C1CCC1C2C(O)CC2(C)C1CCC2(O)C(=O)COC(=O)CCC1CCCC1 (configuration not stated)	.	.	.	-2	.	.	.
CCNc1nc(NC(C)CC)nc(Oc2ccc(OCC)nn2)n1 (configuration not stated)	9	7	3	2	54*	4	.
CCOC(=O)Cc1nc(-c2ccc(Cl)cc2)n[nH]1	-2	2	2	-2	-40	.	.
CCCCCCCCN1C(=O)[C@H](CC(=O)NCc2ccc(OC)c(OC)c2)C[C@@]2(C(=O)OCC)CCCC=C12	.	.	.	-3	.	.	.
CCOc1ccc(S(=O)(=O)NCc2cccnc2)cc1NC(=O)c1ccccc1	.	.	.	0	.	.	.
COC(=O)c1ccccc1NC(=O)c1nc(S(=O)(=O)Cc2ccccc2)ncc1Cl	-4	100*	99*	-2	98*	91*	67*
c1ccc(-c2cncnc2)cc1	.	-9	-5	-1	9	.	.
Cc1ccccc1C(=O)Nc1ccc(O)c2c(=O)cc(-c3ccccc3Cl)oc12	-10	6	1	-3	5	.	.
COc1ccc(Br)cc1/C=C/C(=O)Nc1ccc(C)cc1	-19	69	13	14	1	.	.
Cc1nc(C)c(C(=O)N2CCCC(C(=O)c3ccc(Cl)cc3C)C2)s1 (configuration not stated)	-13	-4	-1	-2	11	.	.
COc1ccccc1CNC(=O)c1nn(-c2ccc(C)cc2)c(=O)c2c1c1ccccc1n2C	-1	0	11	1	79*	21	.

Assay outcomes as filed in PubChem BioAssay.
